# From PubChem BioAssay (EPA / NIEHS)
# “And” between values parts separate entries of the source, which are not always exact repeats. Equal entries are not always repeated. The source holds several records for some structures; these can differ, active in one and inactive in another. The source made the active and inactive calls. The calls were made as follows: active = hit-call score of the fitted dose curve at least 0.9, where 1 is the maximum; inactive = score below 0.9.
# Read-out: E-selectin (Homo sapiens) (UniProt P16581)
# Test: BSK_3C_Eselectin: BioMAP Diversity Plus: 3C Assay for Eselectin Biomarker Activity (AID 2283015);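 as to outcome: cell surface E-selectin protein quantified by ELISA 24 h after dosing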
# Details: primary human endothelial cells (HUVEC); actives raise or lower the signal
# Summary of the method: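 Endpoint derived by bidirectional fitting against DMSO vehicle; signal is ELISA-detected E-selectin from primary HUVEC at 24 h post-dosing, with parallel SRB staining (0.1% SRB, 560 nm) flagging cytotoxicity.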
# Sequence of E-selectin (Homo sapiens) (P16581 whole entry, looked up): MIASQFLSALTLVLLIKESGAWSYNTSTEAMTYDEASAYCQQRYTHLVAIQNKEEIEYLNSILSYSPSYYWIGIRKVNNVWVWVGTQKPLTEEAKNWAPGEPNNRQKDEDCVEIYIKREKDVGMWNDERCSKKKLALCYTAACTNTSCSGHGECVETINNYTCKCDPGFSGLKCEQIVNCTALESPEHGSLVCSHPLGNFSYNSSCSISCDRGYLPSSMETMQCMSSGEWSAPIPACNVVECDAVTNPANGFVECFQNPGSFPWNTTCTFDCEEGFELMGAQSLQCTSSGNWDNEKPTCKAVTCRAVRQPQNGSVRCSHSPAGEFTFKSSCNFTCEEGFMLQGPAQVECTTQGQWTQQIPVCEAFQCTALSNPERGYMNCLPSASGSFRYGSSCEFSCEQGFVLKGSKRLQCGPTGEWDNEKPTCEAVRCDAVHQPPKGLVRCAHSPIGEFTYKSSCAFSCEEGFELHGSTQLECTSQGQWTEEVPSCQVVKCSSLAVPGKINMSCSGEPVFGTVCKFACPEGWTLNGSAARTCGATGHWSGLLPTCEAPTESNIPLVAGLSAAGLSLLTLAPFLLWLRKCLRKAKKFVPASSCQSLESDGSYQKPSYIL
Compound,outcome,AC50
OCC(F)(F)C(F)(F)C(F)(F)C(F)F,inactive,
Oc1ccc(Nc2ccccc2)cc1,,20 µM (active)
O=C(O)C(F)(F)C(F)(F)OC(F)(F)F,inactive,
CCCCCCOC(=O)c1ccccc1O,,38.5 µM (active) and 46.9 µM (active)
O=S(=O)(O)C(F)(F)C(F)(F)C(F)(F)C(F)(F)C(F)(F)C(F)(F)C(F)(F)F,inactive,
O=C(O)C(F)(F)C(F)(F)C(F)(F)C(F)(F)F,inactive,
O=C(O)C(F)(F)C(F)(F)C(F)(F)F,inactive,
C=CC(F)(F)C(F)(F)C(F)(F)C(F)(F)C(F)(F)C(F)(F)C(F)(F)C(F)(F)C=C,inactive,
CC(=O)Nc1ccc(N=Nc2cc(C)ccc2O)cc1,,0.463 µM (active)
N=C(N)C(F)(F)C(F)(F)C(F)(F)C(F)(F)C(F)(F)C(F)(F)C(F)(F)F,inactive,
O=C(O)C(F)(F)C(F)(F)C(F)(F)C(F)(F)C(F)(F)C(F)(F)C(F)(F)C(F)(F)Cl,inactive,23.8 µM (active)
O=P(O)(O)OCCC(F)(F)C(F)(F)C(F)(F)C(F)(F)C(F)(F)C(F)(F)F,inactive,
CCCCCCCOC(=O)c1ccccc1C(=O)OCCCCCCC,inactive,
CCCCCCCCCCCCCCCC[N+](C)(C)Cc1ccccc1,,7.67 µM (active)
FC(F)(F)C(F)(F)C(F)(F)CI,inactive,
O=C(O)C(F)(F)C(F)(F)C(F)(F)C(F)(F)C(F)(F)C(F)(F)C(F)(F)C(F)(F)C(F)(F)C(F)(F)C(F)(F)C(F)(F)C(F)(F)F,inactive,
O=C(O)C(F)(F)C(F)(F)C(F)(F)C(F)(F)C(F)(F)C(F)(F)C(F)(F)C(F)(F)C(F)(F)C(F)(F)C(F)(F)C(F)(F)F,inactive,
CC(C)(C)C(=O)CC(=O)C(F)(F)C(F)(F)C(F)(F)F,inactive,
FC(F)(F)C(F)(F)C(F)(F)C(F)(F)C(F)(F)C(F)(F)CC1CO1 (stereo not drawn),inactive,
O=C(O)C(F)(F)C(F)(F)C(F)(F)C(F)(F)C(F)(F)C(F)(F)C(F)(F)C(F)(F)C(F)(F)C(F)F,inactive,
O=C(O)C(F)(OC(F)(F)C(F)(OC(F)(F)C(F)(OC(F)(F)C(F)(F)C(F)(F)F)C(F)(F)F)C(F)(F)F)C(F)(F)F (stereo not drawn),inactive,
FC(F)(F)C(F)(F)C(F)(F)C(F)(F)C(F)(F)CCI,inactive,
